# Test results as given in PubChem BioAssay (NCI).
# About 83,000 compounds went through this panel and 20% of them were active in at least one assay; those are over-represented in the sample as a whole.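 Treatment: one concentration, 48 hours, 96-well format. Scoring: percent growth, with anything below 10 considered active.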 Unmarked numbers belong to inactive results. Active and inactive are the calls of the source.
# System: BT-549 breast
# Assay: NCI-60 one-dose screen, 48 h (100 = growth as untreated, 0 = no growth, -100 = all killed)
# Settings: 10 µM unless noted
row,SMILES,growth
1,Cc1ccc(C(=O)Nc2ccc(-n3ccnc3)c(C(F)(F)F)c2)cc1C#Cc1cnc2cccnn12,-67.8% (active)
2,N/C(=N\c1nc2ccccc2s1)NC(=O)Nc1ccccc1F,30.2%
3,Cc1nc2sccn2c1-c1nnc(SCC(C)C)o1,88.7%
4,O=[N+]([O-])c1cccc(-c2nnc3c(/C=C/c4ccc(F)cc4)nc4ccccc4n23)c1,87.5%
5,C=CC(=O)N1CCN(c2ccc3nc4c(nc3c2C(F)(F)F)C(=O)c2ncccc2C4=O)CC1,10.1%
6,CN1CCN(CCS(=O)(=O)Nc2cc(-c3ccc4ncnc(Nc5ccc(F)c(Cl)c5)c4c3)cnc2Cl)CC1,-53% (active)
7,COc1ccc(N=Nc2c(N)nn3c(-c4ccc(F)cc4)ccnc23)cc1,96.4%
8,O=C(N/N=C/c1c[nH]c2ccccc12)Nc1ccc(F)c(Cl)c1,18.5%
9,N#CCc1nnc(NC(=O)c2ccc(-n3c(=O)[nH]c4ccccc4c3=O)cc2)s1,109%
10,CCOc1ccc(-c2cc(-c3cc(C(C)C)c(O)cc3C)nn2-c2ccc(S(N)(=O)=O)cc2)cc1,3.59% (active)
11,CN1CCN(c2ccc3c4c(cccc24)C(=O)N(c2cccc(-c4nn(-c5ccccc5)cc4-c4nc5ccccc5s4)c2)C3=O)CC1,97.1%
12,O=C(Cn1c(-c2ccccc2)nc2ccccc21)N=Nc1c(O)[nH]c2ccc(Cl)cc12,-53% (active)
13,CCc1ccc(SC2c3cc(OC)ccc3Oc3nc(N)c(C#N)c(N)c32)cc1 (stereo unspecified),-67.8% (active)
14,CN(C)C(=O)c1cc(-c2ccc3ncnc(N4CCc5cc(F)c(Cl)cc54)c3c2)cnc1N,-82.9% (active)
15,CN1C(=O)C2(C(C#N)=C(c3ccc(Cl)cc3)Nc3c2c(-c2ccccc2)nn3-c2ccccc2)c2ccccc21 (stereo unspecified),93.8%
16,Cc1ccc2c(c1)/C(=C/C(=O)c1cc3ccccc3oc1=O)C(=O)N2,68.8%
17,N#CC1=C(c2cccs2)Nc2c(c(-c3ccccc3)nn2-c2ccccc2)C12C(=O)Nc1ccc(Cl)cc12 (stereo unspecified),-21.7% (active)
18,O=C(NC(=S)N1CCN(c2ncnc3c2cnn3-c2ccccc2)CC1)c1ccc(Br)cc1,65.1%
19,Nc1nnc(-c2cncc(Br)c2)c(-c2c[nH]c3ccc(Cl)cc23)n1,95.7%

row,SMILES,growth
1,COc1ccc(C2=NN(C(=O)[C@H]3[C@@H](c4ccco4)c4sc(=O)[nH]c4S[C@@H]3C)C(c3ccc4ccccc4c3)C2)cc1 (stereo partly specified),76.2%
2,CCOc1ccc2[nH]c(=O)c(C(c3nnnn3CC3CCCO3)N3CCN(Cc4ccccc4)CC3)cc2c1 (stereo unspecified),81.7%
3,FC(F)(F)c1cc2c(Cl)ncnc2n1CCC1CCOCC1,-41.1% (active)
4,COc1cc(/C=C/C(=O)c2cnn(-c3cc(=O)[nH]c4ccc(C)cc34)c2C)cc(OC)c1OC,-57.2% (active)
5,O=C(N/N=C/c1c[nH]c2ccccc12)Nc1ccccc1Cl,1.24% (active)
6,Nc1nn2c(-c3cc4ccccc4oc3=O)ccnc2c1N=Nc1ccccc1,29.5%
7,Cc1ccc(C(=O)Nc2cc(-c3ccncc3)cc(C(F)(F)F)c2)cc1C#Cc1cnc2cccnn12,86.8%
8,COc1ccc(C(=O)/C=C/c2ccc3c(c2)OCCO3)cc1S(N)(=O)=O,65.4%
9,FC(F)(F)c1cc2c(Cl)ncnc2n1CCN1CCCCC1,-3.05% (active)
10,COc1ccc2[nH]cc(-c3cc4nc(-c5cn(C)c6ncccc56)cc(N)n4n3)c2c1,-8.26% (active)
11,Nc1nc(-c2ccccc2)c(N=Nc2ccc(Cl)cc2Cl)s1,-47.2% (active)
12,COc1ccc(NC(=O)Cn2c(/C=C/c3ccc([N+](=O)[O-])cc3)nc3ccccc3c2=O)cc1,106%
13,C[C@@H]1[C@H]2C[C@@H](C[C@H]1NCc1nc3ccccc3n1C1CCCCCC1)C2(C)C,72.8%
14,COc1ccc(NC(=O)Cn2c(/C=C/c3cccc(Br)c3)nc3ccccc3c2=O)cc1,56.1%
15,Cc1ccc(-c2cc(C(=O)N=Nc3c(O)[nH]c4ccc(F)cc34)c3ccccc3n2)cc1,39.1%
16,CCOC(=O)c1ccc(NC(=S)NC(=O)c2ccc(NC(=O)C(C)C)cc2OC)cc1,-5.7% (active)
17,CCCSc1nnc(-c2c(C)nc3sccn23)o1,109%
18,Cc1ccc(N=Nc2c(N)nn3c(-c4cc5ccccc5oc4=O)ccnc23)cc1,74.5%
19,O=C(N/N=C/c1ccc(Cl)o1)c1[nH]c2ccc(Br)cc2c1-c1ccccc1,-25.9% (active)

# System: MDA-MB-435 melanoma
# Assay: as above
# Settings: 10 µM unless noted
row,SMILES,growth
1,Cc1ccc(C(=O)Nc2ccc(-n3ccnc3)c(C(F)(F)F)c2)cc1C#Cc1cnc2cccnn12,11.3%
2,N/C(=N\c1nc2ccccc2s1)NC(=O)Nc1ccccc1F,-18.1% (active)
3,Cc1nc2sccn2c1-c1nnc(SCC(C)C)o1,102%
4,O=[N+]([O-])c1cccc(-c2nnc3c(/C=C/c4ccc(F)cc4)nc4ccccc4n23)c1,102%
5,C=CC(=O)N1CCN(c2ccc3nc4c(nc3c2C(F)(F)F)C(=O)c2ncccc2C4=O)CC1,-71.1% (active)
6,CN1CCN(CCS(=O)(=O)Nc2cc(-c3ccc4ncnc(Nc5ccc(F)c(Cl)c5)c4c3)cnc2Cl)CC1,0.425% (active)
7,COc1ccc(N=Nc2c(N)nn3c(-c4ccc(F)cc4)ccnc23)cc1,56.2%
8,O=C(N/N=C/c1c[nH]c2ccccc12)Nc1ccc(F)c(Cl)c1,0.865% (active)
9,N#CCc1nnc(NC(=O)c2ccc(-n3c(=O)[nH]c4ccccc4c3=O)cc2)s1,106%
10,CCOc1ccc(-c2cc(-c3cc(C(C)C)c(O)cc3C)nn2-c2ccc(S(N)(=O)=O)cc2)cc1,-43.6% (active)
11,CN1CCN(c2ccc3c4c(cccc24)C(=O)N(c2cccc(-c4nn(-c5ccccc5)cc4-c4nc5ccccc5s4)c2)C3=O)CC1,95.1%
12,O=C(Cn1c(-c2ccccc2)nc2ccccc21)N=Nc1c(O)[nH]c2ccc(Cl)cc12,2.53% (active)
13,CCc1ccc(SC2c3cc(OC)ccc3Oc3nc(N)c(C#N)c(N)c32)cc1 (stereo unspecified),-22.1% (active)
14,CN(C)C(=O)c1cc(-c2ccc3ncnc(N4CCc5cc(F)c(Cl)cc54)c3c2)cnc1N,-58.5% (active)
15,CN1C(=O)C2(C(C#N)=C(c3ccc(Cl)cc3)Nc3c2c(-c2ccccc2)nn3-c2ccccc2)c2ccccc21 (stereo unspecified),97.1%
16,Cc1ccc2c(c1)/C(=C/C(=O)c1cc3ccccc3oc1=O)C(=O)N2,75.5%
17,N#CC1=C(c2cccs2)Nc2c(c(-c3ccccc3)nn2-c2ccccc2)C12C(=O)Nc1ccc(Cl)cc12 (stereo unspecified),41.2%
18,O=C(NC(=S)N1CCN(c2ncnc3c2cnn3-c2ccccc2)CC1)c1ccc(Br)cc1,80.3%
19,Nc1nnc(-c2cncc(Br)c2)c(-c2c[nH]c3ccc(Cl)cc23)n1,35%

row,SMILES,growth
1,COc1ccc(C2=NN(C(=O)[C@H]3[C@@H](c4ccco4)c4sc(=O)[nH]c4S[C@@H]3C)C(c3ccc4ccccc4c3)C2)cc1 (stereo partly specified),41.8%
2,CCOc1ccc2[nH]c(=O)c(C(c3nnnn3CC3CCCO3)N3CCN(Cc4ccccc4)CC3)cc2c1 (stereo unspecified),99.3%
3,FC(F)(F)c1cc2c(Cl)ncnc2n1CCC1CCOCC1,-29.6% (active)
4,COc1cc(/C=C/C(=O)c2cnn(-c3cc(=O)[nH]c4ccc(C)cc34)c2C)cc(OC)c1OC,1.91% (active)
5,O=C(N/N=C/c1c[nH]c2ccccc12)Nc1ccccc1Cl,2.02% (active)
6,Nc1nn2c(-c3cc4ccccc4oc3=O)ccnc2c1N=Nc1ccccc1,107%
7,Cc1ccc(C(=O)Nc2cc(-c3ccncc3)cc(C(F)(F)F)c2)cc1C#Cc1cnc2cccnn12,33.9%
8,COc1ccc(C(=O)/C=C/c2ccc3c(c2)OCCO3)cc1S(N)(=O)=O,87.8%
9,FC(F)(F)c1cc2c(Cl)ncnc2n1CCN1CCCCC1,56%
10,COc1ccc2[nH]cc(-c3cc4nc(-c5cn(C)c6ncccc56)cc(N)n4n3)c2c1,52.5%
11,Nc1nc(-c2ccccc2)c(N=Nc2ccc(Cl)cc2Cl)s1,-51.7% (active)
12,COc1ccc(NC(=O)Cn2c(/C=C/c3ccc([N+](=O)[O-])cc3)nc3ccccc3c2=O)cc1,84.2%
13,C[C@@H]1[C@H]2C[C@@H](C[C@H]1NCc1nc3ccccc3n1C1CCCCCC1)C2(C)C,73.6%
14,COc1ccc(NC(=O)Cn2c(/C=C/c3cccc(Br)c3)nc3ccccc3c2=O)cc1,67%
15,Cc1ccc(-c2cc(C(=O)N=Nc3c(O)[nH]c4ccc(F)cc34)c3ccccc3n2)cc1,61%
16,CCOC(=O)c1ccc(NC(=S)NC(=O)c2ccc(NC(=O)C(C)C)cc2OC)cc1,33.7%
17,CCCSc1nnc(-c2c(C)nc3sccn23)o1,105%
18,Cc1ccc(N=Nc2c(N)nn3c(-c4cc5ccccc5oc4=O)ccnc23)cc1,55.9%
19,O=C(N/N=C/c1ccc(Cl)o1)c1[nH]c2ccc(Br)cc2c1-c1ccccc1,-47.9% (active)
